Source: ChEMBL document CHEMBL3988442, “University of Dundee, Small-Polar-MMV Screening Library” (2021)
Hit rate of the full screen: of about 48,000 compounds, about 13,000 (27%) showed an effect of 50% or more. This is one part of the list.

What follows are compounds tested on Wolbachia pipientis (assay: Anti-Wolbachia Cell-Based Screen). Details: 5 µM.
Type: functional
Parameters: scale not given: in the data most compounds retested in dose-response had high values

Structure (SMILES)	Percent Effect
c1ccc(Cc2noc(CN3CCCC3Cn3cccn3)n2)cc1 (stereo not given)	101.6%
CSCC(=O)N1CCCN(c2ccccc2C)CC1	124.1%
O=C(c1ccccn1)N1CCCN(Cc2nnc(C3CC3)o2)CC1	-3.394%
Cc1cccc(CN2Cc3ncn(C)c3C(COCC(=O)N(C)C)C2)n1.O=C(O)C(F)(F)F.O=C(O)C(F)(F)F.O=C(O)C(F)(F)F (stereo not given)	115.6%
OC(CN(Cc1ccccc1)Cc1ccon1)c1cccs1 (stereo not given)	-5.25%
CCc1ccc(S(=O)(=O)Nc2cn(C)cc(Br)c2=O)cc1	-15.07%
N#Cc1ccc(NCc2cc3n(n2)CCCN(C(=O)C2CCC2)C3)nc1	102.7%
CCOC(=O)N1CCN(C(=O)Cn2ccc3ncccc3c2=O)CC1	-21.73%
CCCn1ccnc1CN1C[C@@H](NC(C)=O)[C@H](c2ccc(C)cc2)C1	-5.902%
COc1cc2c(cc1-c1nc3c(cnn3C)[nH]1)OCO2	9.432%
CC(C)Nc1ccc2c(c1)C1(CCOCC1)C(=O)N2c1ccsc1	-5.936%
Cc1nc(N)cc(C2CN(C(=O)c3ccn(C)n3)CCO2)n1 (stereo not given)	-11.99%
CC(C)(C)CC(=O)N1CC[C@@H](CC(=O)O)[C@@H](CCN2CCCCC2)C1	-5.604%
Cn1nnn(-c2ccc(NS(=O)(=O)c3ccc(Br)cc3)cc2)c1=O	-3.296%
CCOCC1c2c(cnn2C)CCN1C(=O)c1cc(C)on1.O=C(O)C(F)(F)F (stereo not given)	118%
Cc1cccc(C(C(=O)N2CC(Oc3ccccc3F)C2)N(C)C)c1 (stereo not given)	3.868%
O=C(C1CCCCC1)N1CCC(c2n[nH]c3nccnc23)CC1	126.4%
Cc1cc(CN2CC[C@H]3C(=O)N(c4cccnc4)CCO[C@H]3C2)no1	-10.41%
CSc1ncccc1C(=O)NCCC(O)c1cccs1 (stereo not given)	13.17%
COc1cc2c(cc1OC)S(=O)(=O)N(Cc1cc(C)on1)C2=O	-6.413%
O=C(O)C(F)(F)F.c1cnc(N2C[C@@H]3COC[C@]3(COCC3CCCC3)C2)nc1	99.14%
COc1ccc(CN2CC[C@@H](N)[C@@H](OC)C2)cc1Cn1cncn1	18.6%
Cc1nnn2c1COCC(CNC(=O)c1ccnnc1)C2 (stereo not given)	-2.264%
COc1cccc(COCC(=O)N2CCC(CC(N)=O)CC2)c1	-12.19%

Structure (SMILES)	Percent Effect
COc1cccc2c1OCC(NCc1cnn(-c3ccccc3)c1)C2 (stereo not given)	-6.454%
O=C(O)C(F)(F)F.O=C(O)C(F)(F)F.O=C(c1ccncc1)N1CCN2C[C@H](Oc3cccc(F)c3)C[C@H]2C1	3.231%
Cc1csc(CN2CCC3(CC2)COC(COCC2CC2)C3)n1.O=C(O)C(F)(F)F (stereo not given)	87.23%
CC(C)c1cc(CN2CCC(N)CC2)on1	102.3%
CCNC(=O)N1CCC(=Cc2ccccc2)CC1	6.266%
O=C(Nc1ccc(N2CCOCC2)nc1)N1CCc2sccc2C1	-5.037%
COc1ccc(-c2ccnc3c2C(=O)CCC3)cc1	-3.402%
CN(C)c1ccc(CC(=O)N2CCOCC(O)C2)cc1 (stereo not given)	-50.44%
Cc1cc(NC2CCN(c3ccc(F)cc3)CC2)n2nc(C)cc2n1	-5.138%
COc1cccc(C2CCCN2C(=O)c2cc3c(nc2OC)CCC3)c1 (stereo not given)	-14.5%
CCOCc1ncn2c1CN(C(=O)Nc1ccccc1)CC2	106.5%
O=C(O)C(F)(F)F.O=C(c1cnccn1)N1CCC(F)(F)C2(CCN(c3ccccn3)C2)C1 (stereo not given)	-12.88%
O=C(O)C(c1ccc2c(c1)OCO2)N1CCCC1 (stereo not given)	-31.26%
Cc1noc(C)c1-c1cc(CCC2CN(C(=O)CN)CCO2)ncn1 (stereo not given)	152%
CCc1nc(C2CCCN(C(=O)c3ccc4[nH]cnc4c3)C2)no1 (stereo not given)	87.55%
CC1=NOC(C(=O)N(C)CCCn2nc(C)cc2C)C1 (stereo not given)	25.07%
O=C(c1cccc2c1OCCO2)N1CCCC(n2ccnc2)C1 (stereo not given)	-8.704%
Cc1nc(CN2CCN(C(=O)CCC(=O)c3ccccc3)CC2)no1	17.55%
CSCC[C@@H](CO)n1ccnc1-c1ccc(C)o1	-18.99%
CCOCC(O)CN1CCN(C(=O)c2cc(C)ccc2OC)CC1 (stereo not given)	91.25%
COc1ccc(C(C(=O)O)N2CCN(C3CCCC3)CC2)cc1C (stereo not given)	19.06%
COc1ccc(Cl)cc1NCC(=O)NCc1cccnc1OC	108%
CC1CN(C2CCN(Cc3nccn3CC(F)(F)F)CC2)CCO1 (stereo not given)	-6.653%
COc1ccc(Cl)cc1C(=O)N1CCOC2(CNCCOC2)C1 (stereo not given)	-14.44%

Structure (SMILES)	Percent Effect
COc1cccc(CNC(=O)Nc2ccc3[nH]nnc3c2)c1OC	-10.07%
CCn1ccnc1CN1CCCC(N(C)CCc2ccccc2)C1 (stereo not given)	3.806%
Cc1cc(C)n(-c2cncc(NCCNC(=O)CC3CCCC3)n2)n1	5.332%
COc1cccc(CNc2cc(C)nc(-c3ccncc3)n2)c1O	-14.65%
CC(C)c1cc(C(=O)N2CCCC(n3cncn3)C2)n[nH]1 (stereo not given)	96.9%
Cc1n[nH]c(C)c1CCN(C)C(=O)c1ccc(CN2CCCCC2)cc1	-26.72%
NC(=O)N1CCC2(CCN(C(=O)c3cccnc3)CC2)C1.O=C(O)C(F)(F)F	118.8%
Cc1cc(CN(CCO)c2ccccc2)on1	-2.201%
CC1c2ncc(CN3CCN(C)CC3)n2CCN1Cc1ccccn1.O=C(O)C(F)(F)F.O=C(O)C(F)(F)F.O=C(O)C(F)(F)F.O=C(O)C(F)(F)F (stereo not given)	110.4%
O=C(O)C(F)(F)F.O=C1CC(c2ccccc2)C2(CCN(CC3CC3)CC2)N1 (stereo not given)	-11.51%
Cc1ccc(S(=O)(=O)NC(=O)c2cc(S(C)(=O)=O)ccc2C)s1	12.42%
Cn1ncc2c(N3CCN(C(N)=O)CC3)nc(C3CCCC3)nc21	2.978%
O=C(C1CCC1)N1CCn2c(COc3ncccn3)nnc2C1	-0.8888%
c1ccc(COCC2CNCc3nccn3C2)nc1 (stereo not given)	-7.438%
CC(C)CN1CCc2[nH]nc(C(=O)N3CCCC3)c2C1.O=C(O)C(F)(F)F	26.25%
CCCN1CCC(c2nc3ccc(-c4ccncc4)cn3n2)CC1.O=C(O)C(F)(F)F.O=C(O)C(F)(F)F	100.7%
O=C(O)C(F)(F)F.O=C(O)C(F)(F)F.c1cnc(N2CCCC3(CN(CC4CCOCC4)CCO3)C2)cn1 (stereo not given)	-4.594%
COCCN1CCN(C(=O)c2cc(C(C)C)on2)[C@H]2CS(=O)(=O)C[C@H]21	8.676%
Cn1cnnc1CC1CCN(Cc2c(Cl)cncc2Cl)CC1	-0.137%
CC(C)C(=O)N(C)Cc1nnc2n1CCCCC2	6.475%
Cc1noc(C2CCCN(CC(=O)N3CCNC(=O)C3)C2)n1 (stereo not given)	8.261%
CN(CCN1CCOCC1)C(=O)CCCOCCc1ccccc1	6.061%
Cc1cccc(-c2ccc(C(=O)NCCN(C)C3CC3)c(=O)[nH]2)c1	-2.901%
O=S(=O)(NC1CCC2(CC1)OCCO2)c1ccccc1Br	-6.742%

Structure (SMILES)	Percent Effect
Fc1cccc(CN2CCC(c3noc(-c4cnccn4)n3)CC2)c1F	134.1%
COC(=O)[C@@H]1C[C@H](NC(=O)Cn2c(=O)cc(C)c3ccccc32)CN1C	0.9939%
Cc1ccc2nc(CSCC(=O)Nc3nnc(C(C)C)s3)cc(=O)n2c1	91.49%
CCCc1cc(C(=O)N2C[C@@H](C)[C@](O)(C3CCC3)C2)[nH]n1	-1.382%
CCc1nnc2n1CCN(Cc1csc(-c3ccccc3)n1)C2	-8.809%
CC(C1CC1)N(C)Cc1nnc(-c2ccc(Br)s2)o1 (stereo not given)	-7.051%
Cn1ccnc1CNC(=O)CCc1cccc(F)c1	127.3%
CCC(O)CNC(=O)c1cc(COc2ccc(OC)cc2Cl)[nH]n1 (stereo not given)	4.505%
Cc1ccccc1C(=O)N1CC2(COC(C)(C)OC2)C1	-1.566%
O=C(Nc1ccc(-n2cccn2)cc1)N1C[C@H](O)[C@@H](N2CCOCC2)C1	1.189%
COc1ncnc2c1CCN(c1cc(C(F)(F)F)ncn1)CC2	-19.6%
CCS(=O)(=O)N1CC[C@H]2OCC[C@@]2(C(=O)NC)C1	-10.89%
c1cnc(Nc2cc(CCC3CCNCC3)ccn2)cn1	61.48%
N[C@H]1CC[C@@H](CN2CCCn3nc(CNC(=O)C4CCC4)cc3C2)CC1	11.2%
Cc1nccn1CCCC(=O)N1CCCN(c2cccnn2)CC1	66.22%
CC(=O)N1CCN(C(C)C)CC(COc2ccccc2)C1 (stereo not given)	109.4%
CCS(=O)(=O)CCNc1nc(C2CCCC2)nc2c1cnn2C	3.087%
NC(=O)NC(CC(=O)NCCc1cccc(F)c1)c1ccccc1 (stereo not given)	-0.165%
CCn1cc(NC(=O)CN2C(=O)CC(C)(C)c3ccccc32)cn1	116.8%
CN1CCOC(CNCc2coc(-c3cccs3)n2)C1 (stereo not given)	12.46%
c1cc(CNc2ncc(-c3cnccn3)c(C3CC3)n2)ccn1	244.3%
NC(=O)C(NC1CCN(CC2CCCCC2)CC1)c1ccccc1 (stereo not given)	-8.499%
CC(C)CCN1CCN(C(=O)c2cccnc2-n2cncn2)CC1	7.327%
